In PubChem BioAssay one finds viability data, which are given here for 39 compounds.

Each structure is given as a SMILES string.

The assay in a line: Her2 expression decrease, cell viability multiplex – SKBR3 breast tumor cells, AlphaScreen, ATP viability, primary screen (AID 461).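 Note: percent of carrier control wells set as 100% viability.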 The conditions noted are these: SKBR3 Her2 protein level, 18-24 h, measured here: SKBR3 viability, ATP luminescence, at 10 µM. (In general: Bead proximity is the source of the signal in Alpha formats.)
Usually viability stands for a read-out of living cells in per cent, often relative to untreated cells. Regarding `CC(C)(C)OC(=O)N1CC=C2C(C#N)=C(N)C(C#N)(C#N)[C@H](c3cccnc3)[C@H]2C1`, the viability was found to be 88%.
Regarding `COc1cccc(N(C(=O)c2ccco2)C(C(=O)NC2CCCC2)c2ccc(N(C)C)cc2)c1` (centres undefined), the viability was 98%.
For `CCOC(=O)C1(C(=O)OCC)C(c2ccccc2)CC(O)N1C(C)=O` (centres undefined) the value was 116%; for `Cc1cccc(NC(=O)c2cnc3sccn3c2=O)n1`, 99%.
For `CCCn1c(SCC(=O)Nc2nnc(-c3ccccc3)s2)nnc1-c1ccccn1` the value was 98.5%; for `COc1ccc(-c2c3c(=O)n(C)c(=O)n(C)c3cn2-c2cccc(OC)c2)cc1`, 105%.
Regarding `CCOC(=O)C1CCN(Cc2ccc(C(=O)OC)cc2)CC1`, the viability was 93.5%.
For `O=C1c2ccccc2C(Nc2ccc3c(c2)OCCO3)N1Cc1ccco1` (centres undefined) the value was 106%; for `COc1cc(/C=N/n2c(C)nnc2C)cc(OC)c1OC`, 104%; for `Cc1cccc(N(C)C(=O)c2cc3cc4ccc(C)cc4nc3o2)c1`, 89%.
For `Cc1cc(NC(=O)CSc2nccn2-c2ccc(Cl)cc2)no1` the value was 91.5%.
The result for `Cc1ccc2[nH]c(=O)c(CN(CCCO)S(=O)(=O)c3c(C)ccc4nsnc34)cc2c1` reads 91%.
`Cc1ccc(S(=O)(=O)C2(C(=O)N3CCCCCC3)CC2)cc1`: the viability stood at 96.5%.
The result for `COc1cc(CN2CCSCC2)cc(OC)c1OC` reads 89.5%.
For `CCOc1ccc(-c2nc(S(=O)(=O)c3ccccc3)c(NCc3cccnc3)o2)cc1` the value was 97%; for `CC(=O)Nc1ccc(NS(=O)(=O)c2ccc(Cl)c(C(=O)O)c2)cc1`, 106%; for `CC(=O)CCc1ccc(OCCCCn2cncn2)cc1`, 113%.
The result for `CCCC(=O)Nc1ccc(NC(=O)c2ccccc2OC)cn1` reads 94.5%; that for `CCOC(=O)c1[nH]c(C)c(C(=O)Nc2ccccc2F)c1C`, 89.5%.
`COc1ccccc1C(=O)N1CCN(CCc2ccccc2)CC1`: the viability was 102%.
Take `CCN1CCN(c2c(Cl)cccc2NC(=O)c2ccc3c(c2)OCCO3)CC1`: the viability worked out at 80%.
For `COc1ccccc1NS(=O)(=O)c1ccc(OC)c(OC)c1` the value was 86%; for `CN(C(=O)c1ccc(S(=O)(=O)NC2CCCC2)cc1)C1CCCCC1`, 101%; for `C/C(N)=C(/C#N)C(=O)COC(=O)c1cc(S(=O)(=O)N2CCCCC2)ccc1C`, 88.5%.
The result for `CC(=O)Nc1ccc(-c2cc3ccccc3o2)cc1` reads 103%.
The result for `CCN(CC)S(=O)(=O)c1ccc2oc(C(=O)O)c(C)c2c1` reads 108%.
Consider `CCn1c(=O)cc(SCC(=O)Nc2ccc3c(c2)OCO3)c2ccccc21`, for which the viability amounted to 97%.
For `CN(C(=O)c1ccncc1)C1CC(C)(C)N(O)C(C)(C)C1` the value was 124%; for `CCCC(=O)Nc1ccccc1NC(=O)CN(C)S(=O)(=O)c1ccc(C)cc1`, 97%; for `Cn1c(=O)cc(OCC(=O)NCCCN2CCN(Cc3ccccc3)CC2)c2ccccc21`, 90.5%.
The result for `CCNC(=O)C1CC(=O)N(Cc2ccc3c(c2)OCO3)C(=Nc2ccc(OCC)cc2)S1` (centres undefined) reads 94.5%.
`Cc1cc(-c2ccccc2)nc2cc(C(N)=O)nn12`: the viability worked out at 102%.
For `Cc1ccc(C)c(-n2c(Cc3cc(=O)[nH]c(=O)[nH]3)nnc2SCC(=O)NCc2ccco2)c1`, the viability was found to be 131%.
For `Cn1c(C(=O)NCCC2=CCCCC2)cc2c(=O)n3ccccc3nc21` the value was 88%; for `O=C1CCC(c2ccccc2)N1C(=O)c1cccnc1` (centres undefined), 129%.
As for `Cc1ccc(-n2nnnc2SCC(=O)N2CCc3ccccc3C2)cc1`, the viability amounted to 113%.
For `COC(=O)c1oc2ccc(OC)cc2c1N` the value was 107%; for `O=C(C1CCC(CNS(=O)(=O)c2cccc3cccnc23)CC1)N1CCCC1` (centres undefined), 98.5%; for `FC(F)(F)C(F)(F)C(F)(F)c1nnc2ccc(N3CCOCC3)nn12`, 97.5%.
